Source: PubChem
Compounds with a hit are over-represented: about 2.2% of the library has one in this group of screens.
aSyn UTR inh – MLPCN primary screen, SNCA 5' untranslated region; inhibition, % (tested at 7.5 µM); alpha-synuclein 5'UTR reporter, inhibitor activity; 0.82% of 300,000 active; in the data active = inhibition above about 60%; inconclusive = no clear call, values can overlap the other calls;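 also: H4 neuroglioblastoma cells stably carrying SNCA 5'UTR luciferase fusion; 0% = DMSO wells and 100% = positive control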
APP transl inh – APP translation inhibition. inhibition, % at 2 µM. 0.82% of 190,000 active. SH-SY5Y APP 5'UTR-luciferase reporter, luminescence. AID 1285;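 active = inhibition above a set limit, derived from the sample mean plus 3 SD, cut at about 45% in these data; inconclusive = one replicate passes the limit while the other fails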
BaF3 tox – reduces parental Ba/F3 cell viability, JAK2V617F counter-screen; AID 1486; CellTiter-Glo ATP luminescence; 1.1% of 220,000 active; inhibition, % at 5.6 µM;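 active = inhibition above a per-campaign cutoff, the mean inhibition of all tested compounds plus 3 SD, cut at about 27% in these data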;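 also: 0% = DMSO wells and 100% = JAK Inhibitor I control wells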
IEC-6 cytotox – kills IEC-6 intestinal cells in KLF5 counter-screen; IEC-6 cytotoxicity, luminescence viability; inhibition, % at 5 µM; 0.78% of 290,000 active; in the data active = inhibition above about 22%;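 also: 0% = plate median of test compound wells and 100% = cytotoxic reference compound wells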
Ba/F3 V617F tox – loss of viability in JAK2V617F-driven Ba/F3 cells; Ba/F3 EpoR-JAK2V617F viability, ATP luminescence; inhibition, % at 5.6 µM; 1.1% of 220,000 active; AID 1446;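 active = inhibition above the campaign mean plus 3 SD over all tested compounds, cut at about 24% in these data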;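 also: cytokine-independent growth of Ba/F3 cells driven by EpoR plus mutant JAK2; 0% = DMSO-treated cells and 100% = JAK inhibitor I control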
KLF5 inhibitor – kruppel-like factor 5 inhibition; DLD-1 KLF5 promoter-luciferase reporter, luminescence; inhibition, % at 5 µM; 0.23% of 290,000 active; AID 1700;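 active = inhibition above a per-plate limit of that plate's mean compound inhibition plus 3 SD, cut at about 60% in these data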;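 also: 0% = DMSO wells and 100% = LY294002 at 200 µM; higher means less KLF5 promoter-driven luciferase light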
Starred values were filed as active, the others as inactive; ? = inconclusive; / = no result given.

SMILES | aSyn UTR inh | APP transl inh | BaF3 tox | IEC-6 cytotox | Ba/F3 V617F tox | KLF5 inhibitor
O=C(Cc1ccc(Cl)cc1)NCCc1cnc[nH]1 | 8 | / | / | 0 | / | -10
Cc1ccc(-c2c[n+](Cc3cccc(Cl)c3)c3n2CCC3)cc1 | 21 | / | 75* | 4 | 82* | -1
Cc1cc(=O)n2nc(N3CCCC(C(=O)NC4CCCCC4C)C3)sc2n1 (configuration not stated) | 11 | / | / | 0 | / | 0
Cc1cccc(C)c1OCC(O)CN(Cc1ccccc1O)C1CCCCC1 (configuration not stated) | 62* | 4 | 3 | 1 | 2 | -38
COc1ccc(C(=O)/C(C#N)=N/Nc2ccccc2[N+](=O)[O-])cc1 | -26 | 70* | 2 | 4 | -1 | -6
COc1ccc(C)cc1NC(=O)C(=O)NCc1ccncc1 | -1 | -11 | 96* | 2 | -2 | -6
O=C(Nc1cccnc1)c1ccco1 | -13 | 26 | 6 | -4 | 1 | -8
COc1ccc2cc(CN(CC3CCCO3)C(=O)Nc3ccccc3OC)c(=O)[nH]c2c1 (configuration not stated) | 66* | 19 | 3 | 7 | 4 | -11
O=C(CN1CCC(NC(=O)c2cccc(F)c2)CC1)Nc1ccc(Br)cc1 | 68* | / | / | 12 | / | -9
C#CCn1cc(/C=N/Nc2nc3ccccc3[nH]2)c2ccccc21 | -383 | -4 | 4 | 31* | 3 | -37
COc1ccc(C2/C=C\CN(C(=O)Nc3ccc(C(F)(F)F)cc3)CC(=O)N2Cc2ccc(F)cc2)cc1 (configuration not stated) | 71* | / | / | / | / | /
O=C1N(c2ccccc2)C[C@@H]2C[C@@H](c3cccs3)N3CCC[C@@]123 | -18 | 7 | -2 | 5 | -3 | -16
CC(C)Nc1ccc(Nc2ccnc3cc4ccccc4cc23)cc1 | 99* | / | 11 | 12 | 18 | -16
COc1cc2c(cc1OC)C(c1ccc3c(c1)OCO3)C1=C(CC(C)(C)CC1=O)N2 (configuration not stated) | -25 | 3 | 4 | -3 | 3 | -28
Cc1cccc(N2C(=NC(=O)c3ccccc3)SC3CS(=O)(=O)CC32)c1 (configuration not stated) | -4 | / | / | -1 | / | -18
CCn1c(=O)cc(OCC(=O)N2CCCCCC2)c2ccccc21 | 18 | 55* | 3 | 3 | 2 | -25
CCOc1ccc(OCc2cccc(C(=O)O)c2)cc1 | 84* | / | / | / | / | /
Cc1nc2nc(C)c(NS(=O)(=O)c3cccs3)c(=O)n2[nH]1 | 8 | / | / | 1 | / | -5
COc1ccc(OCc2cccc(C(=O)O)c2)cc1 | 128* | / | / | / | / | /
CC(C)(C)NC(=S)NNC(=O)c1cccc(Br)c1 | -121 | -72 | 8 | -5 | 1 | -64
COc1ccc(C(O)(CC(C)C)C(CN2CCOCC2)c2ccccc2)cc1 (configuration not stated) | 66* | / | / | -14 | / | 20
CC(=O)N1CCN(c2ccc(NC(=O)c3ccc(OCc4ccccc4)cc3)cc2)CC1 | 4 | -29 | -1 | -4 | -4 | 5
CC(C)Cn1c(C(C)C)nc([N+](=O)[O-])c1S(=O)(=O)c1ccc(F)cc1 | -36 | -15 | 6 | 0 | 13 | -12
N#CC(Sc1ccccn1)c1ccc(Cl)cc1 (configuration not stated) | -6 | 12 | 53* | 2 | 26* | -18
O=C1C(Cl)=C(Nc2ccc3cn[nH]c3c2)C(=O)c2ccccc21 | 100* | / | 107* | 101* | 98* | -28
SMILES | aSyn UTR inh | APP transl inh | BaF3 tox | IEC-6 cytotox | Ba/F3 V617F tox | KLF5 inhibitor
O=C(O)c1cccc(COc2ccc(CO)cc2Cl)c1 | 105* | / | / | / | / | /
O=S(=O)(Nc1ccc(N2CCOCC2)cc1)c1ccc(F)cc1 | 6 | 10 | 90* | -6 | 2 | -6
Cc1cccc(Oc2ccc(NC(=O)c3ccccc3C(=O)O)cc2)c1C | -10 | -6 | 4 | 2 | -3 | -24
CCn1c(=O)cc(OCC(=O)NCc2ccco2)c2ccccc21 | 4 | 6 | 1 | 2 | -4 | -24
CN(C(=O)COC(=O)c1c2c(nc3ccccc13)/C(=C/c1cccc([N+](=O)[O-])c1)CCC2)C1CCS(=O)(=O)C1 (configuration not stated) | 72* | 0 | 7 | 11 | 2 | -43
C=CCn1c(=N)c(S(=O)(=O)c2ccc(C)c(C)c2)cc2c(=O)n3ccccc3nc21 | 40 | / | / | 7 | / | 7
CCOC(=O)c1[nH]c(C)c(CN(C(C)=O)c2ccc(OCC)cc2)c1C | -23 | -3 | 12 | 32* | 8 | 38
Cc1ccc(NC(=O)CN(C)C(=O)CSc2nc(C)cs2)cc1 | -11 | 8 | 7 | -1 | -4 | -31
CN1CCN(Cc2cc(Cl)c3cccnc3c2OC(=O)c2cccs2)CC1 | -11 | 4 | 10 | 8 | 1 | -9
CCc1cc2c(=O)n(Cc3ccco3)c(SCc3c(C)noc3C)nc2s1 | 34 | 50* | 3 | 9 | 5 | 0
Cc1[nH]c(N=Nc2ccccc2)nc1N=Nc1ccccc1 | 63* | / | 2 | 14 | 3 | -5
Cc1cc(N2C(=O)C=CC2=O)c([N+](=O)[O-])cc1C | 21 | 62* | 3 | 5 | -2 | -22
O=c1cc(-c2c(F)c(F)c(F)c(F)c2F)oc2c(F)c(F)c(F)c(F)c12 | -12 | 97* | 1 | 0 | -2 | -33
O=c1[nH]cnc(O)c1N=Nc1ccccc1 | -71 | / | / | -5 | / | -26
CCC(=O)N(C1=C(NC(C)C)C(=O)c2ccccc2C1=O)C(C)C | -27 | -7 | 4 | -2 | 3 | -20
COc1ccc(C(=O)NCCNC(=O)c2cnccn2)cc1 | 7 | / | / | 7 | / | -4
COc1ccc2c(C)nc(Nc3nc(C)c(C)c(=O)[nH]3)nc2c1 | 103* | -2 | 5 | -1 | 0 | -22
Nc1nc(Cl)cc(N2CCC(c3cc(-c4ccc(Cl)cc4)n[nH]3)CC2)n1 | 43 | 28 | 45* | 20 | 47* | 14
CCCCn1c(N)c(N(CCOC)C(=O)c2cc3c(s2)CCC3)c(=O)[nH]c1=O | -1 | / | / | / | / | /
C=CCNC(=O)CN1CCC(NC(=O)c2ccco2)CC1 | -14 | 17 | 1 | -1 | -1 | -7
O=C(NCCCN1CCOCC1)c1ccc(NC(=O)C2COc3ccccc3O2)cc1 (configuration not stated) | -15 | -8 | 90* | -2 | 0 | 5
